Among all 290,000 compounds or so, about 27,000 (9.3%) were called active. Rule as the data show it: active = inhibition mostly above about 28% (no sharp cut-off); inactive = mostly below about 43%. What follows is part of a selection rich in actives, with near analogues and random picks from the rest.

The nature of the assay: A qHTS for Small Molecule Inhibitors of Shiga Toxin. Also: 0% is about no effect. The following applies: Vero cells, Shiga toxin protein synthesis inhibition reporter; at 38.7 µM, hits give high values. (In general: Quantitative high-throughput screening tests each substance at several concentrations.)
Regarding `CC(C)n1c(O)c(N=Nc2ccccn2)c2ccccc21`, the inhibition was 11.1% (inactive).

`Cc1ccc(CS(=O)Cc2ccc(C(=O)N3CCOCC3)o2)cc1` (stereo not given): the inhibition was -2.85% (inactive).

`COCCCNc1nc2c(-c3cccc(C)c3)nnn2c2ccc(Cl)cc12`: the inhibition is 9.32% (inactive).

With `CNC(=O)c1sc(NCc2ccccc2OC)nc1C`, the inhibition was 4.08% (inactive).

Turning to `CCN(CC)CCNC(=O)Cn1cnc2sc(C)c(S(=O)(=O)N3CCOCC3)c2c1=O`, the inhibition is -2.57% (inactive).

Regarding `CCCn1nc(NS(=O)(=O)c2ccc(F)cc2)c2cc3ccccc3nc21`, the inhibition is -7.87% (inactive).

For `O=C(Nc1ccc2ccccc2c1)Nc1ccc2snnc2c1`, the inhibition is 1.94% (inactive).

Turning to `CC(C)(C)n1nc2c(c1NC(=O)c1cc3ccccc3o1)CSC2`, the inhibition is -8.8% (inactive).

In the case of `CCSc1nc2sc3c(c2c(=O)[nH]1)CC(C)(C)OC3`, the inhibition was 4.12% (inactive).

Turning to `COc1cc(C2CC(=O)c3cnc(NC(C)=O)nc3C2)cc(OC)c1OC` (stereo not given), the inhibition was 21.5% (inactive).

For `CCOC(=O)c1ccc(NC(=O)c2cccnc2)cc1`, the inhibition was 53.7% (active).

Turning to `CCNc1nc(NCC)nc(N/N=C/c2ccc(O)c(OC)c2)n1`, the inhibition was -4.76% (inactive).

As for `COc1cc(Nc2nc3ccc(Cl)cc3n3cnnc23)cc(OC)c1OC`, the inhibition was -9.44% (inactive).

Regarding `CSCCC(NS(=O)(=O)c1ccc(C)cc1)C(=O)N1CCCC1` (stereo not given), the inhibition was -8.89% (inactive).

For the compound `CCc1ccc(NC(=O)C(=O)NNC(=O)c2cccs2)cc1`, the inhibition was 39.1% (active).

`CCC1S/C(=N/N=C/c2ccco2)NC1=O` (stereo not given): the inhibition is 22% (inactive).

For `Cn1c(SCc2c(F)cccc2Cl)nnc1-c1cnccn1`, the inhibition was 119% (active).

For the compound `COC(=O)c1ccc(CN2C(=O)NC(c3ccccc3)(c3ccccc3)C2=O)o1`, the inhibition is 21.7% (inactive).

Regarding `Cc1ccc(C(=O)N/C(=C\c2cn(S(=O)(=O)N(C)C)c3ccccc23)C(=O)N2CCCC2)cc1`, the inhibition was -2.9% (inactive).

In the case of `Cc1ccc(CC2CC(=O)N(c3cc(C)ccc3C)C2=O)cc1` (stereo not given), the inhibition was -11.4% (inactive).

As for `CC(=O)Nc1ccc(S(=O)(=O)N(C)CC(=O)NCCC2=CCCCC2)cc1`, the inhibition is -23.7% (inactive).

Take `COCCN(C(=O)CCC(=O)Nc1nccs1)C(C(=O)NCCC(C)C)c1ccc(F)cc1` (stereo not given): the inhibition is -13.9% (inactive).

Consider `COc1ccc(-c2noc(CCCC(=O)NC3CCCC3)n2)cc1OC`, for which the inhibition was -6.44% (inactive).

Turning to `Cc1cccc(-n2c(O)c(C=Nc3ccccc3N)c(=O)[nH]c2=O)c1`, the inhibition is 57% (active).

Consider `O=S(=O)(NCCCCCCNS(=O)(=O)c1c(F)cccc1F)c1ccc2c(c1)OCCO2`, for which the inhibition is -3.9% (inactive).

Regarding `Cc1ccccc1N1CC(C(=O)Nc2nnc(SCCC3OCCO3)s2)CC1=O` (stereo not given), the inhibition was -4.6% (inactive).

Consider `CCSc1nsc(NC(=O)Nc2cccc(C(C)=O)c2)n1`, for which the inhibition is 41.5% (active).

Regarding `Cc1ccc(C(=O)c2c(NC(=O)c3ccncc3)sc3c2CCCC3)cc1`, the inhibition is -0.844% (inactive).

`CC(C)(C)C(=O)c1cnc(Nc2ccccc2)s1`: the inhibition was 87% (active).

In the case of `O=C(CCC1CCCN(C(=O)c2ccc(F)c(F)c2)C1)N1CCN(c2ccccn2)CC1` (stereo not given), the inhibition was -25.9% (inactive).

As to `O=C(COc1ccc(Cl)cc1Cl)NCCCNC(=O)c1cnccn1`, the inhibition was -3.62% (inactive).

Take `CCCCCC(=O)NC(=S)NNC(=O)c1ccc([N+](=O)[O-])cc1`: the inhibition is -13.4% (inactive).

Turning to `Cc1nc2ccccc2c(=O)n1NC(=O)c1ccc(Cl)c([N+](=O)[O-])c1`, the inhibition is -9.41% (inactive).

For the compound `O=C(COc1ccc(S(=O)(=O)Nc2cccc(C(F)(F)F)c2)cc1)N1CCOCC1`, the inhibition is -9.6% (inactive).

Consider `O=C(CSc1nnc2ccccn12)c1ccccc1`, for which the inhibition is 74.7% (active).

For `O=[N+]([O-])c1ccc(N/N=C/c2ccccc2)cc1`, the inhibition was 60.4% (active).

Take `O=C(N/N=C\c1cc2c(cc1Cl)OCO2)c1ccc(Br)s1`: the inhibition is -3.59% (inactive).

For the compound `c1ccc(-c2cc(-c3ccccc3)[nH]n2)cc1`, the inhibition is 129% (active).

Take `CC(C)C(NC(=O)c1ccc(Cl)cc1)C(=O)O` (stereo not given): the inhibition was -21.4% (inactive).

For `COc1ccc(/C=C/c2noc(-c3ccccc3OC(C)=O)n2)cc1`, the inhibition is 50.5% (active).

As to `CCn1c(=N)c(C(=O)NCCCOC)cc2c(=O)n3cccc(C)c3nc21`, the inhibition is -7.15% (inactive).

As to `COc1ccc(-c2nn(-c3ccccc3)cc2C(=O)Nc2nc(CC(C)=O)ns2)cc1`, the inhibition is -2.47% (inactive).

Turning to `COc1ccc(-c2nnc3ccc(SCc4ccccc4)nn23)cc1`, the inhibition was 9.35% (inactive).

On to `O=C(CSCc1cccs1)N1CCCC1`, for which the inhibition is 55.4% (active).

With `Cc1c(S(=O)(=O)N2CC(C)CC(C)C2)c(=O)n(C)c(=O)n1C` (stereo not given), the inhibition is -33.2% (inactive).

With `C=CCn1c(-c2sc(-c3ccccc3)nc2C)n[nH]c1=S`, the inhibition was 24.9% (inactive).

In the case of `Nc1nc(SCC(=O)NCCN2CCOCC2)nc2sc3c(c12)CCC3`, the inhibition was 7.28% (inactive).

With `O=S(=O)(Nc1ccccc1Br)c1cccs1`, the inhibition was 6.38% (inactive).

On to `COc1cccc(NC(=O)C(C)Oc2ccccc2)c1` (stereo not given), for which the inhibition is -3.55% (inactive).

Take `Cc1ccccc1NC(=O)CSc1nc2ccc(Nc3nc(N4CCOCC4)nc(N4CCOCC4)n3)cc2s1`: the inhibition was 23.8% (inactive).

Turning to `CCOc1ccc(CN2CCN(Cc3c[nH]c4ccccc34)CC2)cc1`, the inhibition was -7.52% (inactive).

`CC(CC(=O)Nc1ccc(F)cc1F)S(=O)(=O)c1ccc2c(c1)NC(=O)CO2` (stereo not given): the inhibition is -3.11% (inactive).

For the compound `COc1ccc(-c2csc(NC3OC(=O)c4ccccc43)n2)cc1` (stereo not given), the inhibition was 41.6% (active).

Turning to `COc1ccc(NC(=O)[C@H](NC(=O)[C@@H]2Cc3ccccc3CN2)c2ccccc2)cc1`, the inhibition is -2.7% (inactive).

With `CC(C)C(C)NC(=O)COc1nc2ccccc2nc1N(C)C1CCCCC1` (stereo not given), the inhibition is -16.3% (inactive).

For the compound `O=C(/C=C/c1cccc([N+](=O)[O-])c1)N1CCN(Cc2ccccc2)CC1`, the inhibition is 12.7% (inactive).

With `O=C(NCC1CCC(C(=O)O)CC1)OCc1ccccc1` (stereo not given), the inhibition is -15.3% (inactive).

With `CCOc1ccc2nc(Cl)c(C3CC(c4ccccc4)=NN3C(=O)c3cccs3)cc2c1` (stereo not given), the inhibition was -5.57% (inactive).

With `COc1ccc([N+](=O)[O-])cc1N(CC(O)CN(CC(C)C)CC(C)C)S(=O)(=O)c1ccc(C)cc1` (stereo not given), the inhibition was 12.3% (inactive).

As for `O=C(NCc1ccccc1)C(c1ccco1)N(C(=O)c1csnn1)c1ccccc1F` (stereo not given), the inhibition is -4.22% (inactive).

Broadly, the inhibition is the drop in the measured response relative to a control, in per cent.

Source of the values: PubChem BioAssay AID2315 (National Center for Advancing Translational Sciences (NCATS), 2010).
